Experimental data: the supplement of paper PMC3342239
Structures can show the parent of a compound that is named as a salt.

Tested on: Saccharomyces cerevisiae
Experiment: fraction of cells in G1 phase (DNA content, flow cytometry); higher = more cells with unreplicated DNA (G1 delay)
Conditions: temperature: 30 C; YPD; JTY2953 pdr5 snq2 (sensitized); drug added to: cultures diluted from stationary phase; 6-7 h
Method in brief: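 S. cerevisiae grown in YPD at 30°C was exposed to library drugs. In one setup, overnight sensitized JTY2953 cultures were diluted 1∶200, given a final 20 µg/ml and fixed after 6–7 h, while other runs dosed dividing JTY2953 with fixation 6 h later or BY4741 with fixation 4.33 h later. Cells were ethanol-fixed, stained with SYTOX Green and analysed by flow cytometry at 10,000 events. The G1 fraction is the area of the Dean-Jett-Fox G1 peak divided by the summed G1 and G2/M areas.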

Structure (SMILES) | fraction of cells in G1 phase
Cc1c(C)c2c(c(C)c1O)CCC(C)(COc1ccc(CC3SC(=O)NC3=O)cc1)O2 (stereo unspecified) [Troglitazone] (45.2949 µM) | 0.591
CC(C)NCC(O)c1ccc(NS(C)(=O)=O)cc1 (stereo unspecified) [Sotalol HCl] (73.4298 µM) | 0.535
CNS(=O)(=O)Cc1ccc2[nH]cc(CCN(C)C)c2c1 [Sumatriptan Succinate] (48.368 µM) | 0.457
O=c1[nH]c(=O)n(C2CCCO2)cc1F (stereo unspecified) [Ftorafur] (99.9146 µM) | 0.512
CS(=O)(=O)c1ccc(C2=C(c3ccccc3)C(=O)OC2)cc1 [Rofecoxib] (63.6208 µM) | 0.536
CS(=O)(=O)CCNCc1ccc(-c2ccc3ncnc(Nc4ccc(OCc5cccc(F)c5)c(Cl)c4)c3c2)o1 [Lapatinib] (34.4192 µM) | 0.565
CCCCc1nc(Cl)c(CO)n1Cc1ccc(-c2ccccc2-c2nnn[nH]2)cc1 [Losartan potassium] (43.3825 µM) | 0.487
CO[C@@H]1[C@H](OC(=O)/C=C/C=C/C=C/C=C/C(=O)O)CC[C@]2(CO2)[C@H]1[C@@]1(C)O[C@@H]1CC=C(C)C [Fumagillin] (43.6151 µM) | 0.518
Nc1nc2c(ncn2COC(CO)CO)c(=O)[nH]1 [Ganciclovir] (78.3591 µM) | 0.451
N=C(N)c1ccc(OCCCCCOc2ccc(C(=N)N)cc2)cc1 [Pentamidine] (58.7494 µM) | 0.521
CN(C)CCCC1(c2ccc(F)cc2)OCc2cc(C#N)ccc21 (stereo unspecified) [Citalopram] (61.652 µM) | 0.454
Cc1ccc(/C(=C\CN2CCCC2)c2ccccn2)cc1 [Trans-triprolidine HCl] (71.8389 µM) | 0.521
Cc1ccc(S(=O)(=O)NC(=O)NN2CCCCCC2)cc1 [Tolazamide] (64.2249 µM) | 0.516
C=C1/C(=C\C=C2/CCC[C@]3(C)[C@@H]([C@H](C)CCCC(C)(C)O)CC[C@@H]23)C[C@@H](O)C[C@@H]1O [Calcitriol] (48.0019 µM) | 0.565
Cc1ccc(C(=O)c2ccc(CC(=O)O)n2C)cc1 [Tolmetin Na] (77.7328 µM) | 0.482
O=C(NCC1CCCCN1)c1cc(OCC(F)(F)F)ccc1OCC(F)(F)F (stereo unspecified) [Flecainide] (42.1585 µM) | 0.509
CCC(=O)O[C@]1(C(=O)CCl)[C@@H](C)C[C@H]2[C@@H]3CCC4=CC(=O)C=C[C@]4(C)[C@@]3(F)[C@@H](O)C[C@@]21C [Clobetasol propionate] (42.8282 µM) | 0.526
Cc1scc2c1N(C(=O)CN1CCN(C)CC1)c1ccccc1NC2=O [Telenzepine 2HCl] (53.9845 µM) | 0.498
C[C@H]1[C@H](OC(=O)CCC(=O)O)O[C@@H]2O[C@@]3(C)CC[C@H]4[C@H](C)CC[C@@H]1[C@@]24OO3 [Artesunate] (52.025 µM) | 0.556
CN[C@@H]1[C@H](O[C@H]2[C@H](O[C@H]3[C@H](O)[C@@H](O)[C@H](N=C(N)N)[C@@H](O)[C@@H]3N=C(N)N)O[C@@H](C)[C@]2(O)C=O)O[C@@H](CO)[C@H](O)[C@H]1O [Streptomycin sulfate] (34.3888 µM) | 0.478
CC1(C)C[C@@H]1C(=O)N/C(=C\CCCCSC[C@H](N)C(=O)O)C(=O)O [Cilastatin] (55.7942 µM) | 0.484
CC(C)(O)c1ccccc1CC[C@@H](SCC1(CC(=O)O)CC1)c1cccc(/C=C/c2ccc3ccc(Cl)cc3n2)c1 [Montelukast] (34.1181 µM) | 0.532
CC1(C)S[C@@H]2[C@H](NC(=O)[C@H](N)c3ccc(O)cc3)C(=O)N2[C@H]1C(=O)O [Amoxicillin] (54.7345 µM) | 0.457
C=C1CC[C@H](O)C/C1=C/C=C1\CCC[C@]2(C)[C@@H]([C@H](C)CCCC(C)(C)O)CC[C@@H]12 [Calcifediol] (49.9188 µM) | 0.545
CC(=O)SCC(Cc1ccccc1)C(=O)NCC(=O)OCc1ccccc1 (stereo unspecified) [Racecadotril] (51.8826 µM) | 0.509
Cc1cc2c(OCC(CNC(C)(C)C)OC(=O)c3ccccc3)cccc2[nH]1 (stereo unspecified) [Bopindolol malonate] (52.5636 µM) | 0.517
